From PubChem BioAssay AID1159580 (chemical genetic matrix, 2015)
Screen size: about 5,500 compounds; about 2,000 (36%) were called active. Not shown: some 18% with an inconclusive outcome. Cut-off read from the data, not from the text of the source: active = normalized growth mostly below about 0.91 (no sharp cut-off); inconclusive = no clear call, values can overlap the other calls; inactive = mostly above about 0.92. This is one part of the list.

Test: chemical genetic growth profiling, strain panel (AID 1159580);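 note: tested at 20 µM; growth read once vehicle control cultures reached saturation at 30 °C; 1 = growth at the plate median or of vehicle wells; lower values mean less growth of the strain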
Conditions: growth OD

Measured: normalized growth

COc1c(O)cc(O)cc1O
inactive: S. cerevisiae deletion strains, locus YJR066W, strain TOR1, hits give low values 0.977 | S. cerevisiae deletion strains, locus YKL009W, strain mrt4, hits give low values 1.07 | S. cerevisiae deletion strains, locus YKL068W, hits give low values 0.995 | S. cerevisiae deletion strains, locus YKL085W, strain MDH1 (second series), hits give low values 1.02 | S. cerevisiae deletion strains, locus YKL085W, strain MDH1, hits give low values 1.02 | S. cerevisiae deletion strains, locus YKL160W, strain elf1, hits give low values 1.02 | S. cerevisiae deletion strains, locus YKR001C, strain vps1, hits give low values 1.01 | S. cerevisiae deletion strains, locus YKR026C, strain gcn3, hits give low values 0.991 | S. cerevisiae deletion strains, locus YKR091W, strain srl3, hits give low values 0.996 | S. cerevisiae deletion strains, locus YLL001W, strain dnm1, hits give low values 0.999 | S. cerevisiae deletion strains, locus YLL026W, hits give low values 0.994 | S. cerevisiae deletion strains, locus YLL041C, strain sdh2, hits give low values 0.996 | S. cerevisiae deletion strains, locus YLR027C, strain aat2, hits give low values 0.985 | S. cerevisiae deletion strains, locus YLR039C, strain RIC1, hits give low values 1.06 | S. cerevisiae deletion strains, locus YLR058C, strain SHM2, hits give low values 1.01 | S. cerevisiae deletion strains, locus YLR102C, strain apc9, hits give low values 0.987 | S. cerevisiae deletion strains, locus YLR113W, strain HOG1, hits give low values 1.03 | S. cerevisiae deletion strains, locus YLR221C, strain rsa3, hits give low values 0.992 | S. cerevisiae deletion strains, locus YLR258W, strain gsy2, hits give low values 0.997 | S. cerevisiae deletion strains, locus YLR262C, strain YPT6 (second series), hits give low values 1.02 | S. cerevisiae deletion strains, locus YLR262C, strain YPT6, hits give low values 1.08 | S. cerevisiae deletion strains, locus YLR268W, strain sec22, hits give low values 1.05 | S. cerevisiae deletion strains, locus YLR320W, strain mms22, hits give low values 0.994 | S. cerevisiae deletion strains, locus YLR330W, strain CHS5, hits give low values 1.01 | S. cerevisiae deletion strains, locus YLR342W, strain FKS1 (second series), hits give low values 1.08 | S. cerevisiae deletion strains, locus YLR342W, strain FKS1, hits give low values 0.997 | S. cerevisiae deletion strains, locus YLR357W, strain rsc2, hits give low values 0.958 | S. cerevisiae deletion strains, locus YLR370C, strain arc18, hits give low values 0.992 | S. cerevisiae deletion strains, locus YLR371W, strain rom2, hits give low values 0.984 | S. cerevisiae deletion strains, locus YLR384C, strain iki3, hits give low values 1 | S. cerevisiae deletion strains, locus YLR418C, strain cdc73, hits give low values 0.988 | S. cerevisiae deletion strains, locus YML016C, strain PPZ1, hits give low values 0.994 | S. cerevisiae deletion strains, locus YML032C, strain rad52, hits give low values 1.02 | S. cerevisiae deletion strains, locus YML120C, strain ndi1, hits give low values 1 | S. cerevisiae deletion strains, locus YML124C, strain tub3, hits give low values 0.997 | S. cerevisiae deletion strains, locus YMR058W, strain fet3, hits give low values 1.01 | S. cerevisiae deletion strains, locus YMR078C, strain ctf18, hits give low values 0.986 | S. cerevisiae deletion strains, locus YMR125W, strain sto1, hits give low values 0.992 | S. cerevisiae deletion strains, locus YMR129W, hits give low values 0.99 | S. cerevisiae deletion strains, locus YMR205C, strain PFK2, hits give low values 0.997 | S. cerevisiae deletion strains, locus YMR223W, strain ubp8, hits give low values 1.01 | S. cerevisiae deletion strains, locus YMR231W, strain pep5, hits give low values 0.967 | S. cerevisiae deletion strains, locus YMR307W, strain GAS1, hits give low values 1.08 | S. cerevisiae deletion strains, locus YNL067W, strain RPL9B, hits give low values 1 | S. cerevisiae deletion strains, locus YNL071W, strain lat1, hits give low values 1 | S. cerevisiae deletion strains, locus YNL128W, strain TEP1, hits give low values 1.04 | S. cerevisiae deletion strains, locus YNL183C, strain NPR1, hits give low values 0.988 | S. cerevisiae deletion strains, locus YNL209W, strain ssb2, hits give low values 1.02 | S. cerevisiae deletion strains, locus YNL233W, strain BNI4, hits give low values 0.99 | S. cerevisiae deletion strains, locus YNL248C, strain rpa49, hits give low values 1 | S. cerevisiae deletion strains, locus YNL250W, strain rad50, hits give low values 0.956 | S. cerevisiae deletion strains, locus YNL271C, strain bni1, hits give low values 0.994 | S. cerevisiae deletion strains, locus YNL298W, strain CLA4, hits give low values 0.998 | S. cerevisiae deletion strains, locus YNL307C, strain MCK1, hits give low values 0.998 | S. cerevisiae deletion strains, locus YNL322C, strain KRE1 (second series), hits give low values 0.987 | S. cerevisiae deletion strains, locus YNR049C, strain mso1, hits give low values 0.994 | S. cerevisiae deletion strains, locus YNR052C, strain pop2, hits give low values 0.985 | S. cerevisiae deletion strains, locus YOL012C, strain htz1 0.85 | S. cerevisiae deletion strains, locus YOL147C, strain pex11, hits give low values 1 | S. cerevisiae deletion strains, locus YOR001W, strain rrp6, hits give low values 1.01 | S. cerevisiae deletion strains, locus YOR061W, strain CKA2, hits give low values 1.01 | S. cerevisiae deletion strains, locus YOR069W, strain VPS5, hits give low values 0.986 | S. cerevisiae deletion strains, locus YOR070C, strain gyp1, hits give low values 1.02 | S. cerevisiae deletion strains, locus YOR080W, strain dia2, hits give low values 0.99 | S. cerevisiae deletion strains, locus YOR083W, strain WHI5, hits give low values 1.01 | S. cerevisiae deletion strains, locus YOR106W, strain vam3, hits give low values 1.04 | S. cerevisiae deletion strains, locus YOR136W, strain idh2, hits give low values 0.991 | S. cerevisiae deletion strains, locus YOR144C, strain elg1, hits give low values 1 | S. cerevisiae deletion strains, locus YOR184W, strain ser1, hits give low values 1.1 | S. cerevisiae deletion strains, locus YOR231W, strain MKK1, hits give low values 1.04 | S. cerevisiae deletion strains, locus YOR265W, strain rbl2, hits give low values 1.02 | S. cerevisiae deletion strains, locus YOR270C, strain vph1, hits give low values 1.04 | S. cerevisiae deletion strains, locus YOR290C, strain snf2, hits give low values 1.01 | S. cerevisiae deletion strains, locus YOR316C, strain cot1, hits give low values 0.99 | S. cerevisiae deletion strains, locus YPL051W, strain arl3, hits give low values 1 | S. cerevisiae deletion strains, locus YPL055C, strain LGE1, hits give low values 1.07 | S. cerevisiae deletion strains, locus YPL078C, strain atp4, hits give low values 1.01 | S. cerevisiae deletion strains, locus YPL106C, strain sse1, hits give low values 0.986 | S. cerevisiae deletion strains, locus YPL240C, strain hsp82, hits give low values 1 | S. cerevisiae deletion strains, locus YPL241C, strain CIN2, hits give low values 1.01 | S. cerevisiae deletion strains, locus YPL256C, strain CLN2, hits give low values 1.02 | S. cerevisiae deletion strains, locus YPR119W, strain clb2, hits give low values 0.997 | S. cerevisiae deletion strains, locus YPR141C, strain kar3, hits give low values 0.971 | S. cerevisiae deletion strains, locus YPR163C, strain tif3, hits give low values 0.997 | S. cerevisiae deletion strains, locus YPR167C, strain met16, hits give low values 0.992 | S. cerevisiae deletion strains, strain wtn01, hits give low values 1.03 | S. cerevisiae strains, strain wild type, hits give low values 1.05
